High-throughput results: PubChem BioAssay, The Scripps Research Institute Molecular Screening Center
CHO-K1 Ca ag: M1 agonist counterscreen hit in parental CHO-K1 cells | AID 602248 | Fluo-8 calcium fluorescence; scaled to maximal ATP response, vehicle zero | activation, % at 3 µM | hit rate 0.48% among 360,000; in the data active = activation above about 15%;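 also: untransfected CHO-K1 host cells lacking M1 receptor as counterscreen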
CHRM1 antagonist: antagonists of human M1 muscarinic receptor | P11229 | CHO-K1 hM1, Fluo-8 calcium fluorescence, ACh EC80 antagonist | inhibition, % at 3 µM | hit rate 1.3% among 360,000;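 active = percent inhibition above its own plate's cutoff, namely the mean of that plate's compound wells plus 3 SD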;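 also: peak over basal fluorescence ratio during 140 s after agonist addition; 0% = ACh EC80 plus DMSO and 100% = DMSO alone without agonist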
Target sequence (P11229 whole entry, looked up): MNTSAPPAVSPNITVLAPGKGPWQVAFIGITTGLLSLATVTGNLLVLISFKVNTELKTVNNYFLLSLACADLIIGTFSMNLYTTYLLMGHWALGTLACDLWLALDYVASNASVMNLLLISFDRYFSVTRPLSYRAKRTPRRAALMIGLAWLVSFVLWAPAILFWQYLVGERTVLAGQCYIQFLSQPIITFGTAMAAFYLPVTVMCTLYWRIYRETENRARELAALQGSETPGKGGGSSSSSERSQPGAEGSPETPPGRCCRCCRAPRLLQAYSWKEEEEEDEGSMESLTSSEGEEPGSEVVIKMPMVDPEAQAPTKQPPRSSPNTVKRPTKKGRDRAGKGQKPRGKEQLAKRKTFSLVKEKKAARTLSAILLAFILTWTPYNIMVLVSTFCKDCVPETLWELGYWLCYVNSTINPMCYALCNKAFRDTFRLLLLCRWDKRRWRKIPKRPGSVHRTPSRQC
CHRM1 PAM: human CHRM1 positive allosteric modulation. hit rate 0.088% among 360,000. activation, % at 3 µM. AID 588819. P11229. CHO-K1 hM1, Fluo-8 calcium fluorescence, ACh EC20; 0% = ACh EC20, 100% = maximal ACh; in the data active = activation above about 19%, passing the limit was not always enough
CHO-K1 Ca PAM: counter-screen for M1 PAMs: effect in parental CHO-K1 cells; hit rate 0.02% among 360,000; activation, % at 3 µM; AID 602247; ATP EC20, Fluo-8 calcium fluorescence; 0% at ATP EC20, 100% at ATP max;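 active = activation above the run cutoff, the mean activation of all test compounds plus 3 SD, cut at about 40% in these data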;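 also: peak over basal fluorescence ratio in a 140 s read after ATP addition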
M1 ag: agonists of human M1 muscarinic receptor; CHO-K1 hM1, Fluo-8 calcium fluorescence, agonist mode; 0% DMSO, 100% acetylcholine EC100; AID 588814; hit rate 0.33% among 360,000; activation, % at 3 µM; P11229;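 active = activation above the run's mean compound activation plus 3 SD, cut at about 16% in these data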;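 also: peak over basal fluorescence ratio within a 140 s kinetic read after compound addition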
CHO-K1 Ca antag: counter-screen for M1 antagonists: effect in parental CHO-K1 cells; ATP-induced calcium, Fluo-8 fluorescence; inhibition, % at 3 µM; hit rate 0.6% among 360,000; AID 602250;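 active = inhibition above a per-plate cutoff, the plate's mean sample inhibition plus 3 SD, cut at about 24% in these data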;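 also: 0% = DMSO plus EC80 ATP and 100% = DMSO alone without ATP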
* = called active by the depositor. Sampled rows, rich in hits. Any-hit rate of the full collection: about 2.3%.

CCSc1ccc2c(c1)N(CCCN1CCN(C)CC1)c1ccccc1S2 was read as CHO-K1 Ca ag 2.8, CHRM1 antagonist 22.5, CHRM1 PAM -19.3, CHO-K1 Ca PAM 13.7, M1 ag -6.0 and CHO-K1 Ca antag 6.6.
CCOc1cc(N2CCOCC2)c(OCC)cc1NC(=O)COC(=O)c1cc(C)oc1C was read as CHO-K1 Ca ag 0.0, CHRM1 antagonist -4.9, CHRM1 PAM 2.1, CHO-K1 Ca PAM -6.1, M1 ag -2.0 and CHO-K1 Ca antag 24.6*.
For O=C(O)CN1C(=O)/C(=C/C=C/c2ccccc2)SC1=S the results were CHO-K1 Ca ag 0.2, CHRM1 antagonist -4.2, CHRM1 PAM 2.1, CHO-K1 Ca PAM -10.3, M1 ag -5.8 and CHO-K1 Ca antag 31.3*.
Screening CC1CC(C)CN(CCCNC(=O)C2CCCN(c3ncnc4c3nc3n4CCCCC3)C2)C1 (stereo unspecified) returned CHO-K1 Ca ag 0.0, CHRM1 antagonist 29.2*, CHRM1 PAM -19.3, CHO-K1 Ca PAM -6.4, M1 ag -12.2 and CHO-K1 Ca antag 1.8.
COc1cc2[nH]c3c(=O)n(N)c(=O)[nH]c3c2cc1OC was read as CHO-K1 Ca ag 0.4, CHRM1 antagonist 41.1*, CHRM1 PAM -13.5, CHO-K1 Ca PAM -0.1, M1 ag -5.4 and CHO-K1 Ca antag -8.4.
CC(C)N1CCCC(C)(C(=O)Nc2nc3ccccc3n2C)C1 (stereo unspecified) was read as CHO-K1 Ca ag 0.0, CHRM1 antagonist -5.4, CHRM1 PAM 5.9, CHO-K1 Ca PAM 8.6, M1 ag -8.7 and CHO-K1 Ca antag -3.3.
`CC(C)(C)C(=O)OC/C(N)=N/OC(=O)c1ccc(Cl)cc1` gave CHO-K1 Ca ag 16.4*, CHRM1 antagonist -13.7, CHRM1 PAM 6.8, CHO-K1 Ca PAM 23.1, M1 ag -1.7 and CHO-K1 Ca antag -8.7.
For O=C(NCCCn1ccnc1)Nc1ccc2c(c1)OCO2 the results were CHO-K1 Ca ag -0.3, CHRM1 antagonist -6.1, CHRM1 PAM 0.6, CHO-K1 Ca PAM -5.8, M1 ag -5.6 and CHO-K1 Ca antag -11.4.
CCOC(=O)N(C)c1c(CC)nc2c(OCc3ccc(F)c(F)c3)cccn12 was read as CHO-K1 Ca ag -0.4, CHRM1 antagonist 12.2, CHRM1 PAM -7.3, CHO-K1 Ca PAM -2.9, M1 ag -9.6 and CHO-K1 Ca antag -1.3.
`COc1ccc(C2CC(c3cccs3)=NN2C(=O)CSc2nncn2C)cc1OC` (stereo unspecified) gave CHO-K1 Ca ag -0.4, CHRM1 antagonist -15.2, CHRM1 PAM 9.2, CHO-K1 Ca PAM 1.4, M1 ag -5.7 and CHO-K1 Ca antag -12.7.
`O=c1cc(O)c2c(=O)n(-c3ccccc3)c3c(c2o1)CCCCCC3` gave CHO-K1 Ca ag -0.2, CHRM1 antagonist 6.2, CHRM1 PAM -5.0, CHO-K1 Ca PAM -11.7, M1 ag -4.1 and CHO-K1 Ca antag 23.7*.
For CC(=O)c1c(C)[nH]c(C(=O)OCC(=O)Nc2cc(Cl)ccc2[N+](=O)[O-])c1C the results were CHO-K1 Ca ag 12.2, CHRM1 antagonist 24.9*, CHRM1 PAM -19.9, CHO-K1 Ca PAM -3.2, M1 ag 9.3 and CHO-K1 Ca antag 17.0.
For N#CC1=C(N)OC2=C(CCc3ccccc32)C1c1ccccc1Cl (stereo unspecified) the results were CHO-K1 Ca ag 0.1, CHRM1 antagonist 43.9*, CHRM1 PAM -22.2, CHO-K1 Ca PAM 13.1, M1 ag -8.8 and CHO-K1 Ca antag -10.3.
Cc1cc(-c2ccc(C)c(S(=O)(=O)NCC3CCN(Cc4ccccc4F)CC3)c2)on1 was read as CHO-K1 Ca ag 1.4, CHRM1 antagonist 55.1*, CHRM1 PAM -22.9, CHO-K1 Ca PAM 11.4, M1 ag -5.4 and CHO-K1 Ca antag -4.6.
COC(=O)C(CC(=O)c1ccc(C)cc1)n1nc(C)cc1C (stereo unspecified) was read as CHO-K1 Ca ag 16.5*, CHRM1 antagonist 13.7, CHRM1 PAM -16.9, CHO-K1 Ca PAM 19.8, M1 ag -8.9 and CHO-K1 Ca antag -0.1.
`Cc1scc2c1N(C(=O)CN1CCN(C)CC1)c1ccccc1NC2=O` gave CHO-K1 Ca ag 0.4, CHRM1 antagonist 98.0*, CHRM1 PAM -25.7, CHO-K1 Ca PAM 15.3, M1 ag -6.2 and CHO-K1 Ca antag -6.2.
Screening COc1ccc(N2CCCC2=O)cc1S(=O)(=O)N1CCOCC1 returned CHO-K1 Ca ag 0.5, CHRM1 antagonist -13.3, CHRM1 PAM 10.4, CHO-K1 Ca PAM 24.9, M1 ag -3.0 and CHO-K1 Ca antag -12.2.
Screening COC(=O)c1sc(NC(=O)c2cccc([N+](=O)[O-])c2)c(C(N)=O)c1C returned CHO-K1 Ca ag 0.1, CHRM1 antagonist 0.6, CHRM1 PAM 3.8, CHO-K1 Ca PAM 12.4, M1 ag -3.8 and CHO-K1 Ca antag -6.4.
Cc1ccc(Cl)cc1N1CCN(C(=O)C2CCN(S(=O)(=O)c3cccnc3)CC2)CC1 was read as CHO-K1 Ca ag 7.8, CHRM1 antagonist 17.6, CHRM1 PAM -7.5, CHO-K1 Ca PAM -9.5, M1 ag 1.9 and CHO-K1 Ca antag 15.7.
For CC1(C)C2CC=C(/C=N/NC(=S)Nc3cccnc3)C1C2 (stereo unspecified) the results were CHO-K1 Ca ag 16.1*, CHRM1 antagonist 1.5, CHRM1 PAM 0.1, CHO-K1 Ca PAM 15.2, M1 ag -4.7 and CHO-K1 Ca antag 13.6.
Screening CC(CN1CCOCC1)OC(=O)C(C)(c1ccccc1)c1ccccc1 (stereo unspecified) returned CHO-K1 Ca ag 0.0, CHRM1 antagonist 17.5, CHRM1 PAM -18.7, CHO-K1 Ca PAM -3.0, M1 ag -6.7 and CHO-K1 Ca antag -4.3.
Screening Cc1nc(NC(C)C)c2cnn(CCc3ccccc3)c2n1 returned CHO-K1 Ca ag 0.7, CHRM1 antagonist 0.5, CHRM1 PAM 1.0, CHO-K1 Ca PAM 5.9, M1 ag -2.3 and CHO-K1 Ca antag 1.4.
Cc1nc2c(nnn2Cc2ccccc2)c(=O)[nH]1 was read as CHO-K1 Ca ag -0.1, CHRM1 antagonist 6.1, CHRM1 PAM -4.9, CHO-K1 Ca PAM -12.5, M1 ag -3.2 and CHO-K1 Ca antag 25.3*.
Screening CN(c1ccccc1)S(=O)(=O)c1ccc(C(=O)NCc2ccccc2CN2CCCC2)cc1 returned CHO-K1 Ca ag 17.2*, CHRM1 antagonist 21.2, CHRM1 PAM -16.4, CHO-K1 Ca PAM -12.7, M1 ag -5.9 and CHO-K1 Ca antag 9.7.
For O=C(NCCn1cccn1)C1CCC(=O)N(CCc2ccccc2)C1 (stereo unspecified) the results were CHO-K1 Ca ag 0.1, CHRM1 antagonist -5.7, CHRM1 PAM 4.3, CHO-K1 Ca PAM 11.8, M1 ag -1.5 and CHO-K1 Ca antag -8.6.
